In the library only some 1.2% were active in any assay of this set; here they are far more common.
TSHR antag: blocks TSH signaling through the human TSH receptor; P16473; TSHR-expressing cells, TSH-stimulated cAMP HTRF, 2 h; hits give low values; activity change, negative = inhibition, % at 11.5 µM; hit rate 0.2% among 330,000;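 active = activity change below a set negative limit, meaning inhibition stronger than a set level, cut at about -70% in these data; inconclusive = activity change between two set negative limits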; also: % is scaled to controls: 0 for no effect and ±100 for the full control effect
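Antagonism was scored as loss of TSH-driven cAMP in TSHR cells, stimulated with 4nM TSH (EC80) for 2 hours at 37 deg C and detected by homogeneous HTRF competition immunoassay.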
S-ASM inh: blocks human secretory acid sphingomyelinase; P17405; placental ASM, HMU-PC fluorogenic substrate, 60 min; Potency, µM (series often up to 57.5 µM), inactives show at the top dose activity change, negative = inhibition, most hits filed as inhibitors; hit rate 0.006% among 340,000; also: potency is read from the fitted curve at half-maximal effect
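Human placenta-derived ASM preincubated with compound 10 min at room temperature, then reacted with 9 uM (final) fluorogenic HMU-PC substrate for 60 min at 37 C. Stop solution raises pH to 10; fluorescence read at Ex 386/Em 447 nm.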
BRCA1 expr act: increases BRCA1 expression; MCF7-BRCA1-FFLuc reporter, luminescence, 48 h; response scale: scaled: vehicle 0%, 10 µM genistein 100%; Potency, µM (highest dose often 46.1 µM), inactives show top-dose activation, hits mostly activators; hit rate 1.1% among 380,000; AID 624202; also: potency is read from the fitted curve at half-maximal effect; nearly all actives have a fitted effect of over 80% in size
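MCF7-BRCA1-FFLuc cells, 2000/well in phenol-red-free MEM, attached 2 h then treated 48 h at 37 C. Luciferase luminescence read 15 min after reagent; normalized to genistein maximum activation (10microM) and DMSO, concentration-response fitted.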
PTAP TSG101 blk: blocks PTAP/TSG101 interaction to inhibit HIV-1 budding. Fluorescence polarization, FITC-PTAP peptide / Tsg101 binding. Potency, µM (series often up to 115 µM), for inactives: at the highest dose activity change, negative = inhibition, most hits filed as inhibitors. 340,000 tested, under 10 active. AID 493005; active = well fitted inhibition curve with a large enough effect in the main read-out, with a control signal flat, not every such curve was filed as active; inconclusive = small, poorly fitted or top-dose-only effect, or effect the other way, or a change in a side signal; inactive = no such curve, though single readings can be large or run the other way; also: potency is read from the fitted curve at half-maximal effect; % of control where 0% means no effect
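Fluorescence anisotropy tracks displacement of a FITC-tagged PTAP peptide (50 nM) from the Tsg101 binding domain (10 uM), following a 20 min room-temperature incubation at pH 7.5.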
Anesthetic bind: candidate novel general anesthetic via apoferritin binding; P02791; apoferritin/1-aminoanthracene competitive binding, fluorescence; Potency, µM (doses to about 77.5 µM), inactives show at the top dose activity change, negative = displacement, actives largely listed as inhibitors; hit rate 0.074% among 350,000; also: potency is read from the fitted curve at half-maximal effect; % is scaled to controls: 0 for no effect and ±100 for the full control effect; nearly all actives have a fitted effect of over 20% in size
Target sequence (P02791 2-175 limits assumed): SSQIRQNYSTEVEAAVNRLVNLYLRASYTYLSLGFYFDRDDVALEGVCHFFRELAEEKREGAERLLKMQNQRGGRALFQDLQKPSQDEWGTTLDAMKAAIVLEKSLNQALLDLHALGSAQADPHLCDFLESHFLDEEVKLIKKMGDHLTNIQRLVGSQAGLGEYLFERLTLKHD
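Steps: apoferritin (10 uM) was premixed with half-saturated 1-AMA in PBS, compounds were pin-transferred, plates stood 10 min at room temperature, fluorescence was read at 380/535 nm, and curves were fitted with a Hill equation.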
* = called active by the depositor; i = inactive; ? = inconclusive; . = no result given. Unless noted, calls follow the shape of the dose curve; as a rule, active = well fitted curve in the direction sought with a large enough effect; inconclusive = small, poorly fitted or top-dose-only effect, or another doubt; inactive = no such curve, though single readings can be large; an effect the other way counts as inactive or inconclusive.

SMILES	TSHR antag	S-ASM inh	BRCA1 expr act	PTAP TSG101 blk	Anesthetic bind
CC(=O)CC(c1ccccc1)S(=O)(=O)c1ccc(C)cc1 (stereo not given)	22	2%	-3%	-3%	-13%
COc1cc(NS(=O)(=O)c2ccc([N+](=O)[O-])cc2)c2ncccc2c1	.	.	.	.	-20%
Cc1cc(C)n(-c2ccc(C(=O)Nc3sccc3C(N)=O)cc2)n1	-11	-3%	1µM*	4%	-5%
CN1CCN(CCOc2ccc(-c3ccccc3)cc2)CC1	25	1%	7.9µM*	-4%	-22%
COC(=O)C1C(=O)c2c([nH]c(C(=O)OC3CCCC3C)c2C)CC1C (stereo not given)	-10	-6%	?	0%	-7%
COC(=O)N1[C@H](C)C=C[C@]1(Cc1ccccc1)C(=O)NCc1ccc(N(C)C)cc1	.	.	.	.	-9%
COc1ccc(/C=N\Nc2ccccn2)c(OC)c1	4	-3%	?	-9%	228%
O=c1oc(CCCO)cc2ccc(C#Cc3ccsc3)cc12	-3	0%	56%	-2%	.
COc1ccccc1Nc1ccc(Nc2ccccc2OC)nn1	-2	-2%	5µM*	0%	-8%
OC(c1ccc(F)cc1)c1nc(/C=C/c2ccccc2)cs1 (stereo not given)	.	.	85%	.	.
COc1ccc(OC)c(/C=N/NC(=O)CN2CCSCC2)c1	-5	226%	-23%	-3%	53%
Nc1nc(CSC(=S)N2CCOCC2)nc(Nc2ccccc2)n1	0	.	?	0%	-13%
O=C(Nc1ccccc1)c1ccc(NC(=O)C2CC2)cc1	-26	-2%	4µM*	-5%	-1%
O=C1N=C(N2CCOCC2)S/C1=C\c1ccncc1	0	3%	79%	-5%	10%
S=C(NCCCc1cnc[nH]1)NCCCN(Cc1ccc(Cl)cc1)c1ccc(-c2ccccc2)cn1	.	.	-69%	.	.
COc1cc(/C=N/Nc2nc(N3CCCC3)nc(N3CCCC3)n2)ccc1OCc1ccccc1F	-71*	11%	?	-1%	-3%
COc1cccc(-c2nc(-c3ccccn3)no2)c1OC	17	1%	4.5µM*	-1%	-3%
O=C(NCC1CCCCC1)c1ccc(F)cc1Cl	-1	7%	5.6µM*	-5%	-21%
COc1ccc(NC(=S)N2CCC(c3ccccc3)C2)cc1 (stereo not given)	4	-1%	2.8µM*	1%	-8%
COc1ccc(-c2nn3c(-c4cc(C)[nH]n4)nnc3s2)cc1	.	.	16%	.	.
CC(C)CNc1nc(C#N)nc(Nc2ccccc2)n1	.	.	.	.	0%
COC(=O)c1sc2nc3c(cc2c1N)CCCC3	-18	i	?	0%	-11%
CCC(CCC(C)C1CCC2C3CCC4CC(O)CC[C@@]4(C)C3CC[C@@]12C)C(C)C (stereo not given in full)	.	.	.	.	2%
O=C1c2cccc3c([N+](=O)[O-])ccc(c23)C(=O)N1c1ccccn1	58	1%	-82%	1%	-11%
COc1cccc(-c2nnc3n2N=C(c2c(OC)cccc2OC)CS3)c1OC	.	.	.	.	-19%
SMILES	TSHR antag	S-ASM inh	BRCA1 expr act	PTAP TSG101 blk	Anesthetic bind
Cc1ccccc1CSc1ccc(-c2ccc3c(c2)OCO3)nn1	-7	-4%	8.9µM*	-2%	-15%
O=C(CSc1nnc(-c2ccccc2)o1)N1CCCC1	-1	24%	83%	-2%	1%
CC(=O)c1cccc(NS(=O)(=O)c2ccc(N/C=C/C(=O)c3ccc(F)cc3)cc2)c1	-73*	33%	-85%	-5%	-9%
Cc1nn(-c2ccccc2)c(C)c1/C=N/NC(=O)CSc1nnc(SCc2ccccc2Cl)s1	-28	-13%	13µM*	-3%	-14%
COc1ccccc1CC(=O)c1ccc(OCc2ccccc2)cc1	-2	-1%	8.9µM*	-5%	.
Cc1ccccc1-c1cnc(C(O)c2ccccc2)[nH]1 (stereo not given)	.	.	4.5µM*	.	.
COC(=O)c1c(-c2ccccc2)csc1NC(=O)c1ccco1	4	40%	5µM*	-2%	-13%
C[C@H](N)C(=O)N[C@@H](CO)C(=O)N[C@H](C(=O)N[C@H](C(=O)N[C@H](C(=O)N[C@@H](CC(N)=O)C(=O)N[C@@H](Cc1ccc(O)cc1)C(=O)N[C@H](C(=O)O)[C@@H](C)O)[C@@H](C)O)[C@@H](C)O)[C@@H](C)O	.	.	.	.	-15%
CCOP(=O)(Cc1ccc(C(C)(C)CC(C)=O)o1)OCC	-82*	-12%	-20%	-4%	-1%

Screening data as filed in PubChem BioAssay.
